According to the supplement of paper PMC10849652:
The full data set covers some 8,800 targets. This sample favours those with a hit. About 0.5% of all pairs of compound and target were hits. A number with no mark means an inactive call.

Tests used:
Experiment in all cases: log2 fold change, soluble protein after heating vs DMSO (PISA); higher = thermal stabilisation; K562 lysate, 10 uM; active = over 0.2 and 3.5 SD of the protein, either way, in both replicates (recomputed)
alvocidib = compound: CN1CC[C@H](c2c(O)cc(O)c3c(=O)cc(-c4ccccc4Cl)oc23)[C@H](O)C1 [alvocidib]
Outline: (§1)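 Soluble protein was defined as the supernatant remaining after 21,000xg for 90 min, following pooling of heated aliquots and adjustment to 0.5% NP-40 at 4°C. Before that, crude K562 extract at 1 mg/mL protein in PBS pH 7.4 with 1 mM MgCl2 was treated with 10 μM compound for 30 min and heated for 3 min across 48°C-58°C. Quantification used TMTpro 16plex LC-MS/MS with channel sums equalised, and values are log-two fold changes in thermal stability relative to solvent controls from duplicates.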

Tubastatin A = compound: CN1CCc2c(c3ccccc3n2Cc2ccc(C(=O)NO)cc2)C1 [Tubastatin A]
Outline: as §1

[1] = compound: CNC(=O)C1=CC=CC=C1NC2=NC(=NC=C2Cl)NC3=C(C=C(C=C3)N4CCOCC4)OC
Outline: as §1

defactinib = compound: CNC(=O)c1ccc(Nc2ncc(C(F)(F)F)c(NCc3nccnc3N(C)S(C)(=O)=O)n2)cc1 [defactinib]
Outline: as §1

[2] = compound: CNc1nc(-c2ccc3c(N)n[nH]c3c2)cc(N2C[C@@H](C(=O)NC3CCCCC3)CC[C@H]2C)n1
Outline: as §1

encorafenib = compound: COC(=O)N[C@@H](C)CNc1nccc(-c2cn(C(C)C)nc2-c2cc(Cl)cc(NS(C)(=O)=O)c2F)n1 [encorafenib]
Outline: as §1

[3] = compound: COC(=O)[C@H](CCSC)NC(=O)C1=C(C=C(C=C1)NC[C@H](CS)N)C2=CC=CC=C2
Outline: as §1

alisertib = compound: COc1cc(Nc2ncc3c(n2)-c2ccc(Cl)cc2C(c2c(F)cccc2OC)=NC3)ccc1C(=O)O [alisertib]
Outline: as §1

[4] = compound: COc1cc2nc(-c3cc(F)ccc3O)nc(N[C@@H]3CNC[C@H]3C(C)(C)O)c2cc1OC
Outline: as §1

gefitinib = compound: COc1cc2ncnc(Nc3ccc(F)c(Cl)c3)c2cc1OCCCN1CCOCC1 [gefitinib]
Outline: as §1

lapatinib = compound: CS(=O)(=O)CCNCc1ccc(-c2ccc3ncnc(Nc4ccc(OCc5cccc(F)c5)c(Cl)c4)c3c2)o1 [lapatinib]
Outline: as §1

pictilisib = compound: CS(=O)(=O)N1CCN(Cc2cc3nc(-c4cccc5[nH]ncc45)nc(N4CCOCC4)c3s2)CC1 [pictilisib]
Outline: as §1

crizotinib = compound: C[C@@H](Oc1cc(-c2cnn(C3CCNCC3)c2)cnc1N)c1c(Cl)ccc(F)c1Cl [crizotinib]
Outline: as §1

[5] = compound: C[C@H](C1=CC=C(C=C1)C(=O)NC2=C3C=CNC3=NC=C2)N
Outline: as §1

duvelisib = compound: C[C@H](Nc1ncnc2nc[nH]c12)c1cc2cccc(Cl)c2c(=O)n1-c1ccccc1 [duvelisib]
Outline: as §1

gandotinib = compound: Cc1cc(Nc2cc(CN3CCOCC3)c3nc(C)c(Cc4ccc(Cl)cc4F)n3n2)n[nH]1 [gandotinib]
Outline: as §1

tozasertib = compound: Cc1cc(Nc2cc(N3CCN(C)CC3)nc(Sc3ccc(NC(=O)C4CC4)cc3)n2)n[nH]1 [tozasertib]
Outline: as §1

doramapimod = compound: Cc1ccc(-n2nc(C(C)(C)C)cc2NC(=O)Nc2ccc(OCCN3CCOCC3)c3ccccc23)cc1 [doramapimod]
Outline: as §1

bafetinib = compound: Cc1ccc(NC(=O)c2ccc(CN3CC[C@H](N(C)C)C3)c(C(F)(F)F)c2)cc1Nc1nccc(-c2cncnc2)n1 [bafetinib]
Outline: as §1

[6] = compound: Cc1cccc(CC(=O)N2CCc3c2ccc(-c2cn(C)c4ncnc(N)c24)c3F)n1
Outline: as §1

Sequence of UniProt O15111 (O15111 whole entry, looked up): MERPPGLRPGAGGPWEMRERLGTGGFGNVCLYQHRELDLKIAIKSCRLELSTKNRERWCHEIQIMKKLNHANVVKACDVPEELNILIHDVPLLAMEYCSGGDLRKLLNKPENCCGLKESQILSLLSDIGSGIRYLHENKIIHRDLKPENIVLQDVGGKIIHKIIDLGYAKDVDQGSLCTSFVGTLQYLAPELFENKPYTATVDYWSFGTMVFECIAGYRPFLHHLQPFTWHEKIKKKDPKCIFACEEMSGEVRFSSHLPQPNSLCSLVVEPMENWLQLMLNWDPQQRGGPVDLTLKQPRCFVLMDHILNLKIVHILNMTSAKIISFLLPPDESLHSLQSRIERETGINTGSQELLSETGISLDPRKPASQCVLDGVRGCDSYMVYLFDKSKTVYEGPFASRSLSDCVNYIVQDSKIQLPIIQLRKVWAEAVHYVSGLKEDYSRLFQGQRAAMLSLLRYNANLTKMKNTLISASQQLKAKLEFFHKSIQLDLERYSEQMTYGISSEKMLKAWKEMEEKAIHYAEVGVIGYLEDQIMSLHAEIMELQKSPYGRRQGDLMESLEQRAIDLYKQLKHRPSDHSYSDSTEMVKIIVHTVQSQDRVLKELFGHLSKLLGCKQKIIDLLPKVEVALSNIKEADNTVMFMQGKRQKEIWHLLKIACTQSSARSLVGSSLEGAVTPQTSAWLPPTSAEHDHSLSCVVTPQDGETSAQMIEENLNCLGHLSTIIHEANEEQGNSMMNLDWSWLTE
Sequence of UniProt Q8WUH1 (Q8WUH1 whole entry, looked up): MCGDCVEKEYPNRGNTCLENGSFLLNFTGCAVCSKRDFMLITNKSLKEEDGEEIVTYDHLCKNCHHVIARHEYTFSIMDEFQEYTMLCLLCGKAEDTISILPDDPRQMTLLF
Sequence of UniProt Q6UWP2 (Q6UWP2 whole entry, looked up): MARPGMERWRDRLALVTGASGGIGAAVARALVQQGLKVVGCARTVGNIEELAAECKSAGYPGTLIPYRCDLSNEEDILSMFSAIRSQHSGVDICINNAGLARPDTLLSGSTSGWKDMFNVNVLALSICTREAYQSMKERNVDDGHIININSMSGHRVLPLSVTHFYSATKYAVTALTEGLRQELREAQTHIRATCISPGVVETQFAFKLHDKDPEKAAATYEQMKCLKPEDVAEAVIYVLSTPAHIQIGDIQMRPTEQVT
Sequence of UniProt Q96N67 (Q96N67 whole entry, looked up): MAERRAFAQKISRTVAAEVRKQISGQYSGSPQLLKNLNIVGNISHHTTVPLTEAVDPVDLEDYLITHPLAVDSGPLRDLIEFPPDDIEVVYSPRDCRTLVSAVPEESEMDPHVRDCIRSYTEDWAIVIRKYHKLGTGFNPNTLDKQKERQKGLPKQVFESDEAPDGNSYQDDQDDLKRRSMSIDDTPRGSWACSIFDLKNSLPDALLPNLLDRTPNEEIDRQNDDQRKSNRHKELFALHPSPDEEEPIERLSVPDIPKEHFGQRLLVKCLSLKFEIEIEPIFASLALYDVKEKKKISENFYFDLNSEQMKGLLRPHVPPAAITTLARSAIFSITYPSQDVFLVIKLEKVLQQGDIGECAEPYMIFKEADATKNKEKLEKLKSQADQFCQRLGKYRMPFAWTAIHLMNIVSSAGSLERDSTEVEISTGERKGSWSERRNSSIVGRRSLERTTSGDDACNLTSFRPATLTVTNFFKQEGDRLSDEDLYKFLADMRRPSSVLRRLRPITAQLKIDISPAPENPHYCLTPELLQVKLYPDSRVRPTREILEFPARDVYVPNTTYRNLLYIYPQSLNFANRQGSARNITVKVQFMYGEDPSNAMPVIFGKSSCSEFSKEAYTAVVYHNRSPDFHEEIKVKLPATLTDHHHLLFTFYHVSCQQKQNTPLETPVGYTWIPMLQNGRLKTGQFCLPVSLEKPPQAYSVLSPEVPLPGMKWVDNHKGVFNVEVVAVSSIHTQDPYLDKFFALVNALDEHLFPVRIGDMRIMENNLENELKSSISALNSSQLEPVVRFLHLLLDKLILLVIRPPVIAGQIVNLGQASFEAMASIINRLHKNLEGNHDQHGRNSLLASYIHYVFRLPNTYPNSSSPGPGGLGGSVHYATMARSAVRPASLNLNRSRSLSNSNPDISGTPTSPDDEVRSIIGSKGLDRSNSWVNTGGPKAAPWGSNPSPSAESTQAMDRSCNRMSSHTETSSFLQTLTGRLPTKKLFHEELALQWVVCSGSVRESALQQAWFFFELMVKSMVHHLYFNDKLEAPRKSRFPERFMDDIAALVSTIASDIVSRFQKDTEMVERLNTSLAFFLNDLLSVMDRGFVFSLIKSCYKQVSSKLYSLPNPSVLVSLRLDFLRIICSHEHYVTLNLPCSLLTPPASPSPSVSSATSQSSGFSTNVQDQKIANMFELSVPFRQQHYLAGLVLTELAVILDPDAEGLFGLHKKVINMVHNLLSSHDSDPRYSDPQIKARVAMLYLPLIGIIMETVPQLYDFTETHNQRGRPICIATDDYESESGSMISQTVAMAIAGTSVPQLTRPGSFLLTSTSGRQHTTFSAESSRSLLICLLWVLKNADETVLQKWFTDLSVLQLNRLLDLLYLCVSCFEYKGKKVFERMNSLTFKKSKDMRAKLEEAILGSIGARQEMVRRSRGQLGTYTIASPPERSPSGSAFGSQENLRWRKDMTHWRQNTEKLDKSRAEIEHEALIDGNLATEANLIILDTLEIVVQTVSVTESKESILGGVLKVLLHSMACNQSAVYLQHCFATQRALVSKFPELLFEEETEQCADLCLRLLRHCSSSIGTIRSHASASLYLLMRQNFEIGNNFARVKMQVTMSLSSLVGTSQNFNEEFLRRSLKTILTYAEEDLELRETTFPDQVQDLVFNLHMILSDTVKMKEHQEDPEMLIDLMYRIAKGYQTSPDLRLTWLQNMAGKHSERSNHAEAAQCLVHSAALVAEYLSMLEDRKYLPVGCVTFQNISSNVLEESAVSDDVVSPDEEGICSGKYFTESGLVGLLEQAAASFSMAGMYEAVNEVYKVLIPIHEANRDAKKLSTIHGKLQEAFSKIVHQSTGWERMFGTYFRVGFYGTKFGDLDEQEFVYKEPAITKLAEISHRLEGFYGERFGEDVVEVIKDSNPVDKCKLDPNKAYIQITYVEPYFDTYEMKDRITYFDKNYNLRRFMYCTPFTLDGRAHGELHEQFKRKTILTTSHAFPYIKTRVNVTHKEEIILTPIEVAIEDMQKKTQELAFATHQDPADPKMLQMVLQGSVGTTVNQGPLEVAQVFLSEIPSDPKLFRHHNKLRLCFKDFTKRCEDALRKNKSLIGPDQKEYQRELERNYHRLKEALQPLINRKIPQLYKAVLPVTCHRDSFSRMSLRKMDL
Sequence of UniProt P57737 (P57737 whole entry, looked up): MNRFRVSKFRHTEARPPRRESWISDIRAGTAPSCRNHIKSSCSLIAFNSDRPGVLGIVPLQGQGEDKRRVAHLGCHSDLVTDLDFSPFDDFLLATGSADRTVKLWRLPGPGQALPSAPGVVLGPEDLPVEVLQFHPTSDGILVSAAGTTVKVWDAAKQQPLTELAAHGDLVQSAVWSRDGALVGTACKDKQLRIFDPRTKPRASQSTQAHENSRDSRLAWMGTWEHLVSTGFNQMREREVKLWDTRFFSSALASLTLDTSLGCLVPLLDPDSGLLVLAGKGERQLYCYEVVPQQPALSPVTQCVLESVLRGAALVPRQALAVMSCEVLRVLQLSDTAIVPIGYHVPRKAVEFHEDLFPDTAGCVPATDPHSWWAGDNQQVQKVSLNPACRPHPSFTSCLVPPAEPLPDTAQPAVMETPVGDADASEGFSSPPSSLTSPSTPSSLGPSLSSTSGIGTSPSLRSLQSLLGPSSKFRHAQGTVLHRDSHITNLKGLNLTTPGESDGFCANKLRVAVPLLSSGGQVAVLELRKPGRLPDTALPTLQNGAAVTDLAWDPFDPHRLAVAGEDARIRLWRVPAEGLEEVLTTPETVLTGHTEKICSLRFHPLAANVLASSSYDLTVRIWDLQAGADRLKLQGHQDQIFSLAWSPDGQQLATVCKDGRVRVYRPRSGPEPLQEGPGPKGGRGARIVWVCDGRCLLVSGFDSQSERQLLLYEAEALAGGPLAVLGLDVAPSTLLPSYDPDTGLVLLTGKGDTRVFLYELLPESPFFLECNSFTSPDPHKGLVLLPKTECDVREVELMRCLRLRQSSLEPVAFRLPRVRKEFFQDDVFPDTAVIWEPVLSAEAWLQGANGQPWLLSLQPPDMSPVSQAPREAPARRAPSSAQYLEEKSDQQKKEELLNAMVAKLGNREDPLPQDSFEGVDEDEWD
Sequence of UniProt Q96DG6 (Q96DG6 whole entry, looked up): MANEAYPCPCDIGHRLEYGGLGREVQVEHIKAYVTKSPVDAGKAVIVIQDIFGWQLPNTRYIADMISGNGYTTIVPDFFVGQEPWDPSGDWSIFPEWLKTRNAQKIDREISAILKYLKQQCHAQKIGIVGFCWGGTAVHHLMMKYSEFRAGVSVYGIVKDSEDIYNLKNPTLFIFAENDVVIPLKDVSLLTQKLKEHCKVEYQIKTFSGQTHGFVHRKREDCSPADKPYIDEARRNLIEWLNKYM
Sequence of UniProt Q96MX0 (Q96MX0 whole entry, looked up): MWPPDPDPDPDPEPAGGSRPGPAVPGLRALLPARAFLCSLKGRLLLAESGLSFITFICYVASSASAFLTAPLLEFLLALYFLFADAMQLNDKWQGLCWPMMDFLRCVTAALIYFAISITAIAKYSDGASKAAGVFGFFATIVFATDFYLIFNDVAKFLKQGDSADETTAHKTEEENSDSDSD

Row | Target | log2 fold change (alvocidib) | log2 fold change (Tubastatin A) | log2 fold change [1] | log2 fold change (defactinib) | log2 fold change [2] | log2 fold change (encorafenib) | log2 fold change [3] | log2 fold change (alisertib) | log2 fold change [4] | log2 fold change (gefitinib) | log2 fold change (lapatinib) | log2 fold change (pictilisib) | log2 fold change (crizotinib) | log2 fold change [5] | log2 fold change (duvelisib) | log2 fold change (gandotinib) | log2 fold change (tozasertib) | log2 fold change (doramapimod) | log2 fold change (bafetinib) | log2 fold change [6]
1 | DNAH10 (UniProt Q8IVF4) | -0.248 | 0.056 | -0.086 | -0.074 | 0.246 | -0.04 | -0.001 | 0.027 | 0.046 | 0.043 | -0.075 | 0.066 | -0.136 | -0.553 (active) | 0.044 | 0.172 | -0.024 | 0.076 | -0.08 | 0.196
2 | DOCK7 (UniProt Q96N67) | 0.007 | -0.238 | 0.006 | -0.014 | -0.035 | 0.006 | 0.038 | 0.032 | 0.026 | 0.017 | -0.003 | -0.016 | -0.022 | -0.107 | -0.004 | -0.103 | 0.047 | 0.012 | -0.032 | 0.102
3 | CMTM3 (UniProt Q96MX0) | -0.007 | -0.231 | 0.04 | -0.022 | 0.061 | -0.011 | 0.064 | -0.099 | -0.036 | -0.123 | -0.027 | 0.029 | -0.069 | 0.023 | -0.052 | 0.016 | 0.042 | 0.025 | -0.057 | -0.059
4 | CORO7 isoform 3 (UniProt P57737) | 0.023 | -0.087 | -0.008 | 0.028 | 0.007 | -0.008 | 0.114 | 0.007 | -0.069 | -0.047 | 0.009 | -0.016 | -0.063 | 0.06 | 0.004 | -0.119 | 0.005 | 0.013 | 0.001 | -0.067
5 | DHRS11 (UniProt Q6UWP2) | -0.001 | -0.083 | 0.055 | 0.021 | 0.031 | 0.024 | 0.109 | -0.074 | 0.031 | -0.022 | -0.017 | 0.014 | 0.024 | -0.035 | 0.024 | -0.007 | 0.028 | -0.032 | -0.051 | -0.02
6 | CMBL (UniProt Q96DG6) | 0.006 | 0.001 | -0.012 | -0.051 | 0.013 | -0.051 | -0.009 | 0.001 | 0.038 | 0.03 | -0.024 | 0.076 | 0.065 | -0.162 | 0.031 | 0.127 | 0.016 | -0.021 | -0.028 | -0.001
7 | CHURC1 isoform 2 (UniProt Q8WUH1) | 0.002 | 0.002 | 0 | 0.051 | 0.024 | -0.068 | -0.005 | 0.013 | -0.145 | -0.025 | 0.012 | 0.043 | -0.047 | 0.026 | 0.049 | -0.014 | -0.032 | -0.01 | -0.019 | -0.001
8 | CHUK (UniProt O15111) | 0.029 | -0.203 | 0.077 | 0.089 | -0.039 | -0.021 | 0.121 | 0.018 | 0.052 | -0.06 | 0.001 | -0.031 | -0.067 | 0.112 | 0.036 | -0.067 | 0.024 | 0.008 | -0.001 | -0.048
